# Test results as given in PubChem BioAssay (NCI).
# The panel holds about 79,000 compounds, 15% with a hit somewhere; the sample as a whole holds those more often. A number with no mark means an inactive call. The source made the active and inactive calls. Rule as the data show it: active = growth inhibition above about 70%; inactive = the rest.
# Experiment: NCI Yeast Anticancer Drug Screen. Data for the sgs1 mgt1 strain (AID 161);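 also: 0% = growth of cultures given vehicle only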
# Details: S. cerevisiae sgs1 mgt1 strain, at 50.0 µM, stronger effect = higher value
# Method in brief: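 This yeast growth screen uses a strain with defined DNA-repair lesions; compound-treated growth is compared with vehicle-treated growth.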
row,SMILES,growth inhibition
1,Cc1ccccc1C(=O)NNC(=O)c1ccc2ccccc2c1,-3.9%
2,CCc1c(C)c2cc(N)ccc2[nH]c1=O,-3.7%
3,Cc1ccccc1OCC1COCN(C(C)(C)CO)CO1 (stereo not given),-5.5%
4,CC(Br)C(=O)Nc1ccc(C(=O)O)c(O)c1 (stereo not given),-18.8%
5,c1ccc(C(Sc2c[nH]c3ccccc23)(c2ccccc2)c2ccccc2)cc1 (tested in a mixture with another compound),9.8%
6,CN1CCC2(CC1)C(=O)N(Cc1ccccc1)C(=O)C2c1ccccc1 (stereo not given),-6%
7,COC(=O)CC/C=N/NC(N)=O,7.7%
8,NNc1ccc([N+](=O)[O-])c2[nH][nH]c(=O)c12,27.1%
9,CC(=O)Oc1cc(OC(C)=O)c(OC(C)=O)c2c1CCCC2,6.65%
10,CCOC(=O)C1=C(C)OC(C)(OC(C)=O)C1=O (stereo not given),2.8%
11,CN(CCO)CC(O)Cn1cnc2ncnc(N)c21 (stereo not given),28.7%
12,NC(=O)C1CC(O)CC(C(N)=O)O1 (stereo not given),-9.55%
13,NC1=NN(S(=O)(=O)c2ccc(Cl)cc2)CC1,-8.75%
14,O=C(/C=C/CBr)NC(Cc1ccccc1)C(=O)O (stereo not given),-18.1%
15,CC1OC2=N[C@@H]1C(=O)N[C@@H](C(C)C)C1=N[C@H](C(=O)N[C@@H](C(C)C)C3=N[C@H](C(=O)N[C@@H](C(C)C)C4=N[C@H](C(=O)N[C@H]2C(C)C)C(C)O4)C(C)O3)C(C)O1 (stereo not given in full),3.55%
16,c1ccc2c(C3=NCCO3)cccc2c1,8.3%
17,CC(C)(C)C(=O)c1ccc(-c2ccccc2)cc1,-6.45%
18,COC1C(C(=O)O)=CC=CC1OC(C)=O (stereo not given),-2.55%
19,CCCC(O)CNCC1CCC2CCc3cccc1c32 (stereo not given),4.5%
20,CCCCn1cnc2c(SCc3ccc(Cl)cc3Cl)nc(N)nc21,7.35%

row,SMILES,growth inhibition
1,Cc1ccc2c(c1)SCc1c-2[nH]c2ccccc12,95.3% (active)
2,COC(=O)c1cncn1C1CC1,-3.2%
3,COC(=O)C1C(=O)C2OC1C1OC(C)(C)OC21 (stereo not given),-12.1%
4,CC(C)(Oc1ccc(Cl)cc1)C(=O)NC1CC(C)(C)N(O)C(C)(C)C1,-13.2%
5,COC1C(O)CC(OC2CC(OC3CC(O[C@@H]4C(=O)c5c(cc6cc(OC7CC(OC8CC(O)C(O)C(C)O8)C(O)C(C)O7)c(C)c(O)c6c5O)C[C@H]4[C@H](OC)C(=O)[C@@H](O)[C@@H](C)O)OC(C)C3O)OC(C)C2O)OC1C (stereo not given in full),41.7%
6,O=CNCC1(c2ccccc2)CCN(Cc2ccccc2)CC1,3.4%
7,O=C(NCCCl)NCC1CCCO1 (stereo not given),-13.8%
8,O=C(O)c1ccc(F)cc1C(=O)O,4.75%
9,O=C1CCc2ccccc21,-15%
10,Nc1nc(N)c2nnsc2n1,13.3%
11,O=C(NNC(=S)Nc1ccc(S(=O)(=O)N2CCCCC2)cc1)c1ccncc1,33.5%
12,Cn1c(=O)oc2cc([N+](=O)[O-])c(Cl)cc21,-0.85%
13,CCOC(=O)c1ccc(NC(=O)CNC2CCCCC2)cc1,-3.2%
14,Nc1ccc(N=Nc2ccccc2)c(N)c1,27%
15,COc1ccc(C(SCC(N)C(=O)O)(c2ccccc2)c2ccccc2)cc1 (stereo not given),37%
16,O=C1C2C(C(=O)N1c1ccccc1)C1(Br)c3ccccc3C2(Br)C2C(=O)N(c3ccccc3)C(=O)C21 (stereo not given),-3.35%
17,N#Cc1cccc(N2C(=O)c3ccc(C(=O)c4ccc5c(c4)C(=O)N(c4cccc(C#N)c4)C5=O)cc3C2=O)c1,-49.5%
18,CCCCCCCCn1nnnc1N,1.45%
19,CC(C)CC(NS(=O)(=O)Cc1ccccc1)C(=O)NN (stereo not given),-3.85%
20,CN1CCC/C1=N\c1ncn[nH]1,-4.45%

# Experiment: NCI Yeast Anticancer Drug Screen. Data for the cln2 rad14 strain (AID 165);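 also: 0% = growth equal to vehicle treated cultures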
# Details: S. cerevisiae cln2 rad14 strain, at 50.0 µM, stronger effect = higher value
# Method in brief: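 Strain: cln2 rad14 yeast, altered in cell cycle control and DNA damage repair. Read-out: growth inhibition vs vehicle.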
row,SMILES,growth inhibition
1,Cc1ccccc1C(=O)NNC(=O)c1ccc2ccccc2c1,9.35%
2,CCc1c(C)c2cc(N)ccc2[nH]c1=O,-23.7%
3,Cc1ccccc1OCC1COCN(C(C)(C)CO)CO1 (stereo not given),7.9%
4,CC(Br)C(=O)Nc1ccc(C(=O)O)c(O)c1 (stereo not given),20.9%
5,c1ccc(C(Sc2c[nH]c3ccccc23)(c2ccccc2)c2ccccc2)cc1 (tested in a mixture with another compound),1.9%
6,CN1CCC2(CC1)C(=O)N(Cc1ccccc1)C(=O)C2c1ccccc1 (stereo not given),6.05%
7,COC(=O)CC/C=N/NC(N)=O,-17.8%
8,NNc1ccc([N+](=O)[O-])c2[nH][nH]c(=O)c12,11.2%
9,CC(=O)Oc1cc(OC(C)=O)c(OC(C)=O)c2c1CCCC2,-91.1%
10,CCOC(=O)C1=C(C)OC(C)(OC(C)=O)C1=O (stereo not given),-25.9%
11,CN(CCO)CC(O)Cn1cnc2ncnc(N)c21 (stereo not given),13.4%
12,NC(=O)C1CC(O)CC(C(N)=O)O1 (stereo not given),3.4%
13,NC1=NN(S(=O)(=O)c2ccc(Cl)cc2)CC1,-21.7%
14,O=C(/C=C/CBr)NC(Cc1ccccc1)C(=O)O (stereo not given),-4%
15,CC1OC2=N[C@@H]1C(=O)N[C@@H](C(C)C)C1=N[C@H](C(=O)N[C@@H](C(C)C)C3=N[C@H](C(=O)N[C@@H](C(C)C)C4=N[C@H](C(=O)N[C@H]2C(C)C)C(C)O4)C(C)O3)C(C)O1 (stereo not given in full),19.1%
16,c1ccc2c(C3=NCCO3)cccc2c1,-34.6%
17,CC(C)(C)C(=O)c1ccc(-c2ccccc2)cc1,-56.3%
18,COC1C(C(=O)O)=CC=CC1OC(C)=O (stereo not given),-44.1%
19,CCCC(O)CNCC1CCC2CCc3cccc1c32 (stereo not given),2.05%
20,CCCCn1cnc2c(SCc3ccc(Cl)cc3Cl)nc(N)nc21,21.2%

row,SMILES,growth inhibition
1,Cc1ccc2c(c1)SCc1c-2[nH]c2ccccc12,88.9% (active)
2,COC(=O)c1cncn1C1CC1,-58.5%
3,COC(=O)C1C(=O)C2OC1C1OC(C)(C)OC21 (stereo not given),-52.4%
4,CC(C)(Oc1ccc(Cl)cc1)C(=O)NC1CC(C)(C)N(O)C(C)(C)C1,-48.5%
5,COC1C(O)CC(OC2CC(OC3CC(O[C@@H]4C(=O)c5c(cc6cc(OC7CC(OC8CC(O)C(O)C(C)O8)C(O)C(C)O7)c(C)c(O)c6c5O)C[C@H]4[C@H](OC)C(=O)[C@@H](O)[C@@H](C)O)OC(C)C3O)OC(C)C2O)OC1C (stereo not given in full),43.7%
6,O=CNCC1(c2ccccc2)CCN(Cc2ccccc2)CC1,2.05%
7,O=C(NCCCl)NCC1CCCO1 (stereo not given),-48.9%
8,O=C(O)c1ccc(F)cc1C(=O)O,5.25%
9,O=C1CCc2ccccc21,15.1%
10,Nc1nc(N)c2nnsc2n1,16.6%
11,O=C(NNC(=S)Nc1ccc(S(=O)(=O)N2CCCCC2)cc1)c1ccncc1,4.2%
12,Cn1c(=O)oc2cc([N+](=O)[O-])c(Cl)cc21,-1.35%
13,CCOC(=O)c1ccc(NC(=O)CNC2CCCCC2)cc1,-40.8%
14,Nc1ccc(N=Nc2ccccc2)c(N)c1,-52.1%
15,COc1ccc(C(SCC(N)C(=O)O)(c2ccccc2)c2ccccc2)cc1 (stereo not given),-42.4%
16,O=C1C2C(C(=O)N1c1ccccc1)C1(Br)c3ccccc3C2(Br)C2C(=O)N(c3ccccc3)C(=O)C21 (stereo not given),-13.4%
17,N#Cc1cccc(N2C(=O)c3ccc(C(=O)c4ccc5c(c4)C(=O)N(c4cccc(C#N)c4)C5=O)cc3C2=O)c1,23.8%
18,CCCCCCCCn1nnnc1N,0.5%
19,CC(C)CC(NS(=O)(=O)Cc1ccccc1)C(=O)NN (stereo not given),11.2%
20,CN1CCC/C1=N\c1ncn[nH]1,-65.3%
